What was measured:
Assay in all cases: PBM binding z-score (relative to random genomic background probes); higher = stronger binding; sequences stand for … in GC…GCGATTGACAGCGTAGAATGAAGG
[1] = test system: PPARg:RXRa DBDmut IVT, anti-RXR (DBD mutation: RXRa K156A/R161A, NR concentration 270 nM, RXRa partner concentration 90 nM)
Method in brief: (§1)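 Probes were double-stranded and carried 34-nt variable regions with direct-repeat seeds, single-nucleotide variants, half-site ablations and random human genomic background sequences, printed on custom Agilent 4×180K protein-binding microarrays. Arrays were incubated 1 h with ligand-free nuclear receptor dimers in PBS pH 7.4, 2% milk, 0.02% Triton X-100, 1 mM DTT, 0.2 mg/mL BSA and 0.4 mg/ml salmon testes DNA. Antibodies against each partner (one per run) detected binding, and scanned fluorescence was regression-normalized. Binding z-scores use the random background probes as reference.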

[2] = test system: PPARg:RXRa IVT, anti-PPARg (NR concentration 270 nM, RXRa partner concentration 90 nM)
Method in brief: as §1

[3] = test system: PPARg DBDmut:RXRa IVT, anti-PPARg (DBD mutation: PPARg1 K132A/R137A, NR concentration 270 nM, RXRa partner concentration 90 nM)
Method in brief: as §1

[4] = test system: PPARg DBDmut IVT, anti-PPARg (DBD mutation: PPARg1 K132A/R137A, NR concentration 270 nM)
Method in brief: as §1

[5] = test system: PPARg homodimer (NR concentration 180 nM)
Method in brief: as §1

[6] = test system: PXR:RXRa (NR concentration 270 nM, RXRa partner concentration 90 nM)
Method in brief: as §1

[7] = test system: PXR homodimer (NR concentration 270 nM)
Method in brief: as §1

[8] = test system: RARa:RXR (NR concentration 270 nM, RXRa partner concentration 90 nM)
Method in brief: as §1

[9] = test system: RARa homodimer (NR concentration 270 nM)
Method in brief: as §1

[10] = test system: RARb:RXRa (NR concentration 270 nM, RXRa partner concentration 90 nM)
Method in brief: as §1

[11] = test system: RARb homodimer (NR concentration 270 nM)
Method in brief: as §1

[12] = test system: RARg:RXRa (NR concentration 270 nM, RXRa partner concentration 90 nM)
Method in brief: as §1

[13] = test system: RARg homodimer (NR concentration 270 nM)
Method in brief: as §1

[14] = test system: RXRa DBDmut IVT, anti-RXR (DBD mutation: RXRa K156A/R161A, NR concentration 90 nM)
Method in brief: as §1

[15] = test system: RXRa homodimer (NR concentration 180 nM)
Method in brief: as §1

[16] = test system: THRa:RXRa (NR concentration 90 nM, RXRa partner concentration 90 nM)
Method in brief: as §1

[17] = test system: THRa homodimer (NR concentration 90 nM)
Method in brief: as §1

[18] = test system: VDR homodimer (NR concentration 270 nM)
Method in brief: as §1

Sequence | PBM binding z-score [1] | PBM binding z-score [2] | PBM binding z-score [3] | PBM binding z-score [4] | PBM binding z-score [5] | PBM binding z-score [6] | PBM binding z-score [7] | PBM binding z-score [8] | PBM binding z-score [9] | PBM binding z-score [10] | PBM binding z-score [11] | PBM binding z-score [12] | PBM binding z-score [13] | PBM binding z-score [14] | PBM binding z-score [15] | PBM binding z-score [16] | PBM binding z-score [17] | PBM binding z-score [18]
CGTCCAAGGTCAGAGAGTTCAGTGAATGCCGAGT | 2.97 | 2.07 | -0.209 | -1.29 | 2.85 | 6.75 | 14.2 | 4.08 | 1.32 | 4.78 | 4.39 | 5.25 | 6.4 | 3.78 | 4.59 | 3.62 | 2 | 7.94
CGAACTAGGTCAAGGACAATGAATCTCCGCACGC | 8.3 | 8.44 | 2.51 | 1.02 | 2.03 | 1.31 | 0.478 | 1.99 | -0.186 | 3.99 | 3.13 | 3.87 | 4.64 | 1.52 | 2.78 | 3.12 | 2.15 | 0.633
CCTCGGAGGACCGAAGGTCAGAGCTGTCCGCTTT | -0.463 | -0.175 | -1.41 | -1.98 | 0.693 | 1.16 | -0.615 | 1.55 | -0.211 | 2.2 | 2.65 | 2.03 | 2.2 | -0.585 | 1.54 | 1.62 | -0.389 | 0.161
GATACAGGGTAAAGGCCAGAGTACGCGTATTGAT | 1.02 | 2.64 | 0.254 | -0.000144 | 0.5 | 0.017 | -0.0145 | 0.137 | -0.111 | 1.18 | 0.909 | 0.831 | 0.93 | -0.389 | 0.877 | 0.316 | -0.482 | -0.0194
ACAATGAGGTTACCAAAGATCAGGGAAACGCTTG | 2.64 | 2.42 | 0.961 | 1.48 | 0.966 | 1.52 | 0.0541 | 2.2 | 0.0916 | 2.32 | 1.14 | 2.27 | 2.07 | 1.4 | 2.9 | 2.77 | 1.14 | 0.706
CAAACTAGGTCACCCGAAGGTCAAAGTCCGCATG | 8.43 | 8.81 | 7.92 | 7.09 | 11.1 | 6.02 | 2.67 | 7.7 | 3.95 | 5.29 | 5.43 | 7.91 | 6.9 | 2.35 | 6.29 | 4.45 | 3.04 | 4.18
ATATGTAGGTTAGCTGGGGTCATACAGACTAGGC | 6.97 | 6.06 | 1.52 | 1.48 | 2.67 | 6.28 | 3.07 | 5.89 | 1.68 | 3.13 | 3.9 | 4.36 | 3.32 | 1.64 | 6.14 | 5.18 | 3.83 | 4.09
TCTAGTTGGTCACGGAGCTCACACACGACGGGTA | 2.15 | 2.2 | 0.346 | 0.786 | 0.57 | 0.334 | -0.237 | 0.366 | 0.0423 | 1.5 | 0.591 | 1.04 | 1.24 | 0.372 | 0.925 | -0.123 | -0.466 | -0.521
CCTAGTTGGTCAGGAGGTCACTCACCGGATATGA | 1.33 | 2.97 | 0.254 | 0.0226 | 3.04 | 3.74 | 0.903 | 3.94 | 2.42 | 3.41 | 3.92 | 4.48 | 3.73 | 0.697 | 3.58 | 3.17 | 2.09 | 2.45
TCATATAGGTAAATGCTAGGTGGAAGTCCGATCT | 3.98 | 2.01 | 1.68 | 0.774 | 0.237 | 0.234 | 0.0145 | 0.241 | 0.904 | 0.253 | -0.19 | 0.303 | 0.0562 | 1.28 | 0.571 | 0.0546 | -0.18 | 0.0417
CGTTCAAGGTCAGAGAGGTCAGTGAATGCCGAGT | 3.67 | 4.41 | 1.75 | 1.56 | 5.16 | 6.25 | 12.2 | 5.57 | 2.45 | 5.45 | 5.35 | 6.32 | 7.17 | 3.83 | 5.61 | 4.37 | 3.21 | 5.8
GCAGACTGGTGAAACGCAGGTAACTCAGGGTGGC | -0.965 | -0.728 | -0.431 | -1.07 | -1.3 | -0.855 | -0.855 | -0.718 | -1.39 | -0.689 | -1.13 | -0.789 | -0.946 | -1.05 | -0.735 | 0.213 | -0.648 | -1.15
CAAACTAGGTCAACAGGTCAAAGTCCGCTTCCCG | 8.61 | 8.71 | 4.74 | 3.76 | 4.14 | 4.32 | 1.23 | 5.98 | 3.05 | 4.81 | 4.94 | 6.85 | 6.36 | 2.45 | 5.98 | 3.78 | 1.9 | 2.78
GCATTTAGGTAATACAAGGTGAAAGTCCGATTGT | 3.13 | 2.5 | 1.39 | 0.568 | 0.826 | 0.319 | 0.3 | 0.911 | 0.039 | 0.715 | 1.06 | 0.319 | 0.48 | 0.617 | 0.375 | 3.89 | 1.59 | 0.0936
CCTACTCGGCCAAGGTCATTGATCAGTCAAAGCA | 1.8 | 1.68 | -0.0349 | -0.365 | 2.76 | 3.75 | 2.34 | 3.59 | 1.82 | 3.52 | 3.33 | 3.95 | 3.71 | 2.24 | 3.6 | 3.36 | 2.98 | 3.83

From the supplement of paper PMC6555819
